Laboratory results reported in PubChem BioAssay AID743279 (National Center for Advancing Translational Sciences (NCATS), 2014).
The whole screen tested about 360,000 compounds, of which about 17,000 (4.7%) were called active. Another 5% or so got no clear call; they are omitted. Cut-off read from the data, not from the text of the source: active = activity change below about -50%; inconclusive = mostly about -30% to -49%; inactive = weaker than that. The entries come from a sample that favours actives as a whole.
% is set by controls: 0 for no effect and ±100 for the full control effect.

Test: qHTS for Inhibitors of Inflammasome Signaling: IL-1-beta AlphaLISA Primary Screen
Conditions: THP-1 LPS/ATP IL-1B secretion, 16 h, at 57.5 µM, stronger effect = lower value
Description: Inflammasomes are a set of intracellular multi-protein complexes that enable autocatalytic activation of inflammatory caspases and drive the innate immune response to counter harmful agents. […] A qHTS assay, based on AlphaLISA technology, was developed to screen the Molecular Libraries Small Molecule Repository (MLSMR) to look for novel inflammasome inhibitors. The assay detects IL-1B using AlphaLISA anti-IL-1B acceptor and donor beads. A decreased emission signal, indicating reduced IL-1B secretion, is the desired outcome for this assay. NIH Chemical Genomics Center [NCGC] NIH Molecular Libraries Probe Centers Network [MLPCN] MLPCN Grant: MH095513 Assay Provider: Shyam Biswal Ph.D., Johns Hopkins University Immunity. 2012 Jul 27;37(1):85-95. PMID: 22819042 [2] Curr Pharm Des. 2012;18(16):2320-8. PMID: 22390695
Three microliters containing 3000 THP-1 cells were dispensed into the wells of solid, white, tissue culture treated Greiner 1,536-well plates. Library compounds and positive control, Glyburide, were pin-transferred (23 nL) by a Kalypsys pin-tool equipped with a 1,536-pin array, resulting in final compound concentration ranges of 2.5 nM to 57.5 uM. After 1 hr of cell culture incubation (37 °C, 5% CO2), 1 microL of 1 microg/mL lipopolysaccharide (250 ng/mL, final) and 5 mM ATP (1.25 mM, final) were added to stimulate the cells. After 16 hr of cell culture incubation with the compounds, 1.5 uL of anti-IL-1B acceptor beads (6 ug/mL, final) and biotinylated antibody (0.6 nM, final) were added to the plate, followed by a 1 hr incubation at ambient temperature. To detect the secreted IL-1B, 1.5 uL of AlphaLISA SA-Donor beads (24 ug/mL, final) were added, followed by 30 min of incubation in the dark at ambient temperature. The AlphaLISA signal was read by a PerkinElmer EnVision plate reader with an ultrasensitive luminescence detector and 1536 Plate HTS AlphaScreen aperture (excitation of 680nm and emission of 615nm).
For O=C(NC1CCCCC1)N1Cc2cc(N3CCCCC3)ccc2-n2nncc2C1, the activity change was -7.47% (inactive). In the case of CCOC(=O)CNC(=O)N1Cc2cc(N3CCCCC3)ccc2-n2nncc2C1, the activity change is reported as -5.99% (inactive). For CC1(C)Cc2c(C#N)c(N3CCNCC3)nc(-c3ccco3)c2CS1, the activity change was -50.4% (active). For COc1ccc(-c2nc(CS(=O)CC(=O)N3CCC4(CC3)OCCO4)c(C)o2)cc1 (stereo not drawn), the activity change was -1.15% (inactive). In the case of COc1cc(C(=O)N2Cc3ccc(Br)cc3-n3nncc3C2)cc(OC)c1OC, the activity change is reported as -13.4% (inactive). In the case of COc1ccc(C2C=C(C)Oc3c2c(=O)oc2ccccc32)cc1OC (stereo not drawn), the activity change is reported as 7.28% (inactive). With Cc1ccc(-n2c(C)cc(/C=C3\C(=O)NC(=O)N(C)C3=O)c2C)cc1C the activity change was -4.58% (inactive). For COC(=O)CN(CCCl)P1(=O)OCCCN1CCCl (stereo not drawn), the activity change was 41.8% (inactive). For O=C1/C(=C\c2ccc3c(c2)OCO3)N2CCC1CC2, the activity change was -14.8% (inactive). For CC1([N+](=O)[O-])COP(=O)(Nc2ccc(F)cc2)OC1 (stereo not drawn), the activity change was 15.6% (inactive). With CC12CCC3C(CCC4CC(=O)CCC43C)C1CC(=NO)C2=O (stereo not drawn) the activity change was -101% (active). In the case of CCNc1nc2[nH]c(=O)c3c(c2s1)OC(N)=C(C#N)C3c1cccs1 (stereo not drawn), the activity change is reported as -64% (active). For CSCCC(c1nnnn1C(C)(C)C)N1CCC(n2c(=O)[nH]c3ccccc32)CC1 (stereo not drawn), the activity change was -2.99% (inactive). With O=C(CCN1CCCCC1)NCC(=O)Nc1ccc(Br)cc1C(=O)c1ccccc1 the activity change was -10.3% (inactive). For COC(=O)C1=C(c2ccc(OCc3ccccc3)cc2)C[C@@H]2CC[C@H]1N2C(=O)NCc1ccc(Cl)cc1, the activity change was 4.2% (inactive). For C[N+]12CN3CN(CN(C3)C1)C2, the activity change was 1.54% (inactive). In the case of C=C(C)C1(CCCC)C(=O)NC(=S)NC1=O, the activity change is reported as 11.5% (inactive). With Cc1nc2ccccc2c(=O)n1-c1ccc(Cl)cc1Cl the activity change was -2.71% (inactive). For CCCCCCCCCCCCn1ccc(=N)cc1, the activity change was -100% (active). For O=c1c2ccccc2nc(/C=C/c2ccc(F)cc2)n1-c1ccccc1O, the activity change was -94.1% (active). With ClC(Cl)(Cl)c1ccccc1 the activity change was -9.44% (inactive). In the case of CC(C)CN1Cc2cc(N3CCCCC3)ccc2-n2nncc2C1, the activity change is reported as -4.66% (inactive). For COc1ccccc1NC(=O)N1C[C@@H]2C[C@@H](C1)c1cccc(=O)n1C2, the activity change was 1.98% (inactive). With CC=C(C)C(=O)OC1CCN2CC=C(COC(=O)C(O)(C(C)OC)C(C)(C)O)C12 (stereo not drawn) the activity change was 12.9% (inactive). In the case of CN(C)CC1Oc2ccccc2OC1(O)c1ccccc1 (stereo not drawn), the activity change is reported as -101% (active). For COC(=O)C1=C(c2ccc(OCc3ccccc3)cc2)C[C@@H]2CC[C@H]1N2C(=O)NCc1cccc(F)c1, the activity change was -12.8% (inactive). In the case of COc1ccc(CNCCc2ccc3c(c2)OCO3)c(OC)c1OC, the activity change is reported as -11.8% (inactive). With CC(=O)NCC1=C(c2ccc3ccccc3c2)C[C@@H]2CC[C@H]1N2Cc1ccco1 the activity change was -3.75% (inactive). In the case of COC(=O)[C@@H]1C(OC(=O)c2ccccc2)CC2CCC1N2C (stereo partly drawn), the activity change is reported as -10.2% (inactive). With S=C(NCCc1ccccc1)N1Cc2cc(N3CCOCC3)ccc2-n2nncc2C1 the activity change was -27% (inactive). With O=C(c1ccccc1[N+](=O)[O-])N1CCC2(CC1)OCCO2 the activity change was -4.53% (inactive). With C[C@H]1CN([C@@H](C)CO)C(=O)CCCn2nncc2CO[C@H]1CN(C)C(=O)Oc1cccc2ccccc12 the activity change was 24.1% (inactive). In the case of CC(=O)C1(O)CCC2C3CCC4=C(Cl)C(=O)CCC4(C)C3CCC21C (stereo not drawn), the activity change is reported as -20.8% (inactive). For CCC(C)(O)C(=O)OC1C(=O)OC2CC3C(C)=CC(=O)C(O)C3(C)C3C4(O)OCC23C1C(C)C4O (stereo not drawn), the activity change was -100% (active). In the case of Nc1ccc(Cc2ccc(N)c(Cl)c2)cc1Cl, the activity change is reported as -24.6% (inactive). In the case of Cn1cc(C(=O)OCC(=O)N2CCCC2)c2ccccc21, the activity change is reported as -12.4% (inactive). In the case of CN1CCC(OC(=O)c2cccc(F)c2)CC1, the activity change is reported as -22% (inactive). For CC(C)c1ccc(OCC(=O)N2CCCN(C)CC2)cc1, the activity change was -17.5% (inactive). In the case of COc1ccc(NC(=O)N2Cc3ccccc3-n3nncc3C2)cc1, the activity change is reported as -5.29% (inactive). With Cc1ccnc(-n2c(C)cc(/C=C3\C(=O)NC(=S)N(C)C3=O)c2C)c1 the activity change was -79.4% (active). With C[C@]12CCC3C(CC[C@H]4[C@H](O)[C@H](O)CC[C@]34C)C1CCC2=O (stereo partly drawn) the activity change was 8.07% (inactive). For Clc1cccc(Cl)c1Cl, the activity change was -12.8% (inactive). For CC1=C(C(=O)Nc2ccccc2)S(=O)(=O)CCO1, the activity change was -86.7% (active).
